Laboratory results reported in PubChem BioAssay (NCATS).
Results filed as inconclusive are left out. A number with no mark means an inactive call. Activity calls are given as the source filed them. Calls follow the shape of the dose curve; as a rule, active = well fitted activation curve with a large enough effect; inconclusive = small, poorly fitted or top-dose-only effect; inactive = flat fitted curve, though single readings scatter.

Experiment: Validation screen for small molecules that induce DNA re-replication in MCF 10A normal breast cells (AID 463097); also: nearly all actives have a fitted effect of over 60% in size; as to re-replication induction: 0% is about no effect
Settings: MCF 10A cells, DNA re-replication phenotype imaging; series mostly up to 46.1 µM; re-replication induction: at the top concentration
Source text: NIH Molecular Libraries Probe Production Network [MLPCN]
NIH Chemical Genomics Center [NCGC]
Assay Provider: Melvin DePamphilis, NICHD, NIH
Eukaryotic cells normally restrict genome duplication to once per cell division. When this process is aberrant, DNA re-replication occurs when cells reinitiate DNA replication before the first round of replication is complete. DNA re-replication induces the DNA damage response, arrests cell proliferation, and triggers apoptosis. The cell cycle components cyclin A, Cdt-1, Cdc6 and geminin are critical regulators of this process and their misregulation results in DNA re-replication in normal and cancer cells. To identify compounds that induce re-replication in normal cells, an image-based assay was used to measure DNA content of nuclei, as detected by the fluorescent DNA binding dye, Hoechst. Cell nuclei were imaged by a fluorescence scanning plate imager and compounds that induce DNA re-replication were identified by the increase of nuclei with elevated fluorescence intensity.
For screening, 250 cells in 5 uL/well were dispensed into black clear 1536-well plates (Aurora) using a solenoid-based dispenser. Following transfer of 23 nL compound or DMSO vehicle by a pin tool, the plates were incubated 48 hr at 37 C and 5% CO2. After addition of 1 uL/well Hoescht stain, the plates were incubated 40 min at 37 C, 5% CO2 and total intensity of fluorescent objects (nuclei) were enumerated by an Acumen Explorer Ex3 (TTP LabTech) fluorescence scanning plate imager (405 nm excitation, 500-530 nm emission).
Keywords: NIH Roadmap, MLPCN, MLI, MLSMR, qHTS, NCGC, DNA replication, cancer
Potency is read from the fitted curve at half-maximal effect.

Point of comparison: `Nc1nc(N)c2nc(CNc3ccc(C(=O)NC(CCC(=O)O)C(=O)O)cc3)cnc2n1` (stereo unspecified), “re-replication induction” value -15.3%. Against it:
- CCN1CCCC1CNC(=O)c1cc(S(N)(=O)=O)ccc1OC (stereo unspecified) — higher, 4.85%
- CC(C)(C)NC(=O)[C@H]1CC[C@H]2[C@@H]3CC[C@H]4NC(=O)C=C[C@]4(C)[C@H]3CC[C@]12C — higher, -3.54%
- CC1=C(C(=O)O)N2C(=O)[C@@H](NC(=O)C(N)c3ccccc3)[C@H]2SC1 (stereo partly specified) — higher, 2.14%
- CC(C)NCC(O)c1ccc(NS(C)(=O)=O)cc1 (stereo unspecified) — higher, -6.97%
- CCN(CC)CC#CCOC(=O)C(O)(c1ccccc1)C1CCCCC1 (stereo unspecified) — higher, 9.23%
- CCCCS(=N)(=O)CCC(N)C(=O)O (stereo unspecified) — higher, -0.284%
- NC(=O)c1cccc(N)c1 — higher, -2.24%
- CC(=O)[C@H]1CC[C@H]2[C@@H]3CCC4=CC(=O)CC[C@]4(C)[C@H]3CC[C@]12C — higher, -4.48%
- O=C(O)C1CCCN(CCC=C(c2ccccc2)c2ccccc2)C1 (stereo unspecified) — higher, 0.353%

With `OCc1ccc(-c2nn(Cc3ccccc3)c3ccccc23)o1` the Potency was 12.6 µM (active).
